ARNT TACC3 PPI = disruptors of ARNT/TACC3 protein interaction, primary screen, biochemical, AlphaScreen, single concentration. 390,000 compounds, 0.66% hits. AID 623870, 2012. Transforming acidic coiled-coil-containing protein 3 (Homo sapiens), Q9Y6A5. AlphaScreen His-ARNT PAS-B/GST-TACC3 binding, luminescence; TACC3 fragment carries E629A point mutation. inhibition, % at 9.99 µM;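 active = mean inhibition of replicates at least 50% and at least half of replicates each reaching 50%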
CFTR F508del cor = F508del CFTR correction, initial screen, CFBE line, single point | AID 720511, 2013 | 350,000 compounds, 0.36% hits | CFBE cells, YFP halide quenching; stimulated with forskolin plus potentiator P3; % fluorescence drop versus neutral controls | activity (quench increase), % at 7.58 µM;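 active = mean added fluorescence quench of at least 8% versus neutral control, with both replicates also reaching 8%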;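 also: cells transiently co-express mutant CFTR-F508del with the halide-sensitive YFP; corrector assay measuring rescue of mutant channel to the surface after 24 h compound exposure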
PglD DTNB = C. jejuni PglD acetyltransferase inhibitors, primary screen, biochemical, DTNB colorimetric, single point. inhibition, % at 12.5 µM. 360,000 compounds, 0.098% hits. purified PglD enzyme, DTNB colorimetric CoA detection. AID 602405, 2012. UDP-N-acetylbacillosamine N-acetyltransferase PglD (Campylobacter jejuni); in the data active = inhibition above about 16%, passing the limit was not always enough
Statin myotox sup = suppressors of statin myotoxicity in C2C12 myotubes, primary screen, cell-based, single point, plate reader. C2C12 myotubes + simvastatin, ATP luminescence, 48 h; scaled: DMSO 0, geranylgeraniol control 100. rescue of ATP level, % at 7.49 µM. 330,000 compounds, 0.78% hits. AID 602340, 2012;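 active = mean ATP rescue above about 67%, or every replicate alone reaching that limit, limit read from the data, passing the limit was not always enough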;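 also: myotubes were challenged with 10 µM simvastatin during compound exposure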
Hits are given with their value; - = inactive; . = no result given; ! = not active in a repeat. Shown are actives, neighbours in structure and some others; about 1.4% of the full set was active somewhere.

SMILES	ARNT TACC3 PPI	CFTR F508del cor	PglD DTNB	Statin myotox sup
O=C(CN1CCOCC1)N[C@H]1CC[C@@H](CCNC(=O)C2CCC2)O[C@@H]1CO	-	-	-	-
O=C(O)C(c1ccccc1)N1C(=O)/C(=C/c2cccs2)SC1=S (configuration not stated)	65.2	-	.	-
Cc1ccc(S(=O)(=O)Nc2cccc3ncccc23)s1	70.1	.	-	-
O=C(Nc1ccccc1)N[C@H]1CC[C@@H](CCNS(=O)(=O)c2cccc(F)c2)O[C@@H]1CO	-	-	-	-
O=C(c1[nH]ncc1-c1cccc(Br)c1)C1CO1 (configuration not stated)	-	11	.	.
CCOC(=O)Cc1nnc(NC(=O)C(CC)Sc2nc(C)cc(=O)[nH]2)s1 (configuration not stated)	45	-	-	-
COc1ccccc1C(=O)N1C[C@@H]2[C@H](c3ccccc31)[C@H](CO)N2CC1CCOCC1	-	-	-	-
Cc1ccccc1OC(C)C(=O)Nc1ccc(S(=O)(=O)Nc2nccs2)cc1 (configuration not stated)	-	-	-	-
C(=N\Nc1ccc2nncn2n1)/c1ccccn1	51	-	-	.
CNC[C@@H]1Oc2ncc(C#Cc3ccc(F)cc3)cc2C(=O)N([C@H](C)CO)C[C@@H]1C	-	-	-	-
CCc1ccc(OCC(=O)NNC(=O)c2cc3ccccc3o2)cc1	-	-	-	81
c1ccc(N2CCN(c3nc(-c4ccccn4)nc4ccccc34)CC2)cc1	.	.	-	.
COCc1ccc(CN2CCc3c([nH]c4ccccc34)C2C(C)(C)C)o1 (configuration not stated)	45.1	-	.	.
C[C@@H]1CN([C@H](C)CO)C(=O)c2cc(C3=CCCCC3)cnc2O[C@@H]1CN(C)C(=O)c1cccnc1	.	-	.	-
COc1ccc(NC(=O)Nc2ccc3c(c2)CC(=O)N([C@@H](C)CO)C[C@@H](C)[C@H](CN(C)C(=O)Nc2cccc4ccccc24)O3)cc1	-	-	-	78
CC12COC3(C(=O)Nc4nccs4)CC1CCC32C (configuration not stated)	-	.	-	-
C[C@@H]1CCCCO[C@H](CN(C)S(C)(=O)=O)[C@H](C)CN([C@@H](C)CO)C(=O)c2cc(NS(=O)(=O)c3ccc(F)cc3)ccc2O1	-	-	-	-
Cc1ccc(S(=O)(=O)NCC(=O)OCc2nnc(-c3ccccc3)o2)cc1C	-	.	-	.
C[C@H]1CN([C@@H](C)CO)S(=O)(=O)c2ccc(Br)cc2O[C@@H]1CN(C)C(=O)c1cnccn1	-	-	-	-
COc1ccc(NC(=O)Nc2ccc3c(c2)C(=O)N([C@H](C)CO)C[C@@H](C)[C@H](CN(C)Cc2ccc(Oc4ccccc4)cc2)O3)cc1	-	-	-	-
COc1cccc(/C=N\NC(=O)c2cc(OCC(F)(F)F)ccc2OCC(F)(F)F)c1	-	.	-	124
O=C(/C=C/c1ccccc1)NC(=S)NNC(=O)c1cnccn1	60	-	-	.
COc1ccc2c3c([nH]c2c1)[C@H](CO)N(S(=O)(=O)c1cn(C)cn1)CC31CCN(Cc2ccccc2F)CC1	.	-	.	.
O=[N+]([O-])c1ccc(Cl)c2cccnc12	-	-	.	.
O=C([C@@H]1[C@@H](CO)[C@@H]2Cn3c(cccc3=O)[C@H]1N2CC1CCCC1)N1CCc2ccccc2C1	-	-	-	-
SMILES	ARNT TACC3 PPI	CFTR F508del cor	PglD DTNB	Statin myotox sup
CCn1cc([N+](=O)[O-])c(C(=O)N2N=C(c3cccc4ccccc34)CC2c2ccccc2O)n1 (configuration not stated)	.	.	-	80
CCCN1[C@@H]2c3ccc(C4=CCCC4)c(=O)n3C[C@H]1[C@H](CO)[C@H]2C(=O)NCCOC	-	-	-	-
COCCCNC(=S)NNC(=O)c1ccc(C(C)(C)C)cc1	-	-	.	.
COc1cccc(N=Nc2ccc3cccnc3c2O)c1	-	8.3	-	-
CO[C@H]1CN(C)C(=O)c2ccc(NC(=O)C3CC3)cc2OC[C@H](C)N(Cc2nccs2)C[C@@H]1C	-	-	-	-
Cc1cc(=O)[nH]c(N/N=C/c2c(O)n(-c3ccccc3)c(=O)c3ccccc23)n1	72	.	-	.
O=C(CSc1nc(NS(=O)(=O)c2ccccc2)cc(=O)[nH]1)Nc1ccc(F)cc1	-	.	25	-
CCOC(=O)N1CCC(NC(=O)CCC(=O)N2CCOc3ccccc32)CC1	-	.	.	123
CO[C@@H]1CN(C)C(=O)c2cc(NC(=O)NC3CCCC3)ccc2OC[C@H](C)N(CC2CC2)C[C@@H]1C	.	-	.	.
COc1ccc(/C=C/C(=O)Nc2ccc(OC)nc2)cc1	.	-	-	84
O=[N+]([O-])c1cc(Cl)c(O)c2ncccc12	57	-	.	.
Cc1ccc(N2/C(=N/c3nc(C)cc(C)n3)NC(=O)CC2C(=O)O)cc1 (configuration not stated)	-	.	-	-
CN(C)CCCN1c2ccccc2Sc2ccccc21	-	11	-	-
O=C1CSC(c2ccncc2)N1Cc1ccccc1 (configuration not stated)	.	-	.	.
COc1ccccc1CNC(=O)Cn1cnnn1	-	12	-	-
COc1ccc(/C=N/n2cnc3c([nH]c4ccc(C)cc43)c2=O)cc1CN1CCCC1	-	-	-	-
C[C@H](CO)N1C[C@H](C)[C@H](CN(C)C(=O)NC2CCCCC2)Oc2ccc(NC(=O)Nc3cccc4ccccc34)cc2C1=O	.	-	-	-
COc1ccc(C(=O)NCC(=O)N2CCC(C)CC2)cc1OC	-	.	-	90
CCOC(=O)CNC=C(C(=O)OCC)C(=O)OCC	-	.	-	-
CC(=O)c1ccc2c(c1)N(CCCN(C)C)c1ccccc1S2	-	-	-	-
Cc1ccccc1NC(=O)c1onc2c1CCCC2	-	.	.	140.2
C[C@H]1CN([C@@H](C)CO)C(=O)c2cc(NS(=O)(=O)c3ccc(F)cc3)ccc2O[C@@H]1CN(C)S(=O)(=O)c1cccs1	-	-	-	81
COc1ccc(S(=O)(=O)N2CC[C@@H]3[C@@H](CO)Nc4ccc(-c5ccc(C#N)cc5)cc4[C@@H]32)cc1	-	9.7	-	-
C[C@H](CO)NC(=O)[C@@H]1C[C@H]1[C@@H](NP(=O)(c1ccccc1)c1ccccc1)c1ccccc1	-	-	-	116
CNC[C@@H]1Oc2ccc(NS(=O)(=O)c3ccc(OC)cc3)cc2CC(=O)N([C@H](C)CO)C[C@H]1C	-	-	-	-
SMILES	ARNT TACC3 PPI	CFTR F508del cor	PglD DTNB	Statin myotox sup
CCN(CC)c1ccc(/C=N/NC(=O)c2ccco2)c(O)c1	74	35	.	.
CCCN1C[C@H](C)[C@H](OC)CN(C)C(=O)c2cc(NC(=O)COC)ccc2OC[C@H]1C	-	-	-	-
Cc1c(C(=O)N2CCc3ccccc32)oc2c1C(=O)CC(C)(C)C2	-	.	-	112
Cc1ccc(NC(=O)N2CCN(c3ccccn3)CC2)cc1	-	-	-	92
S=C(c1ccc(-c2ccccc2Cl)o1)N1CCOCC1	-	.	-	78
Cc1ccc(C(=O)NCCCn2ccnc2)cc1C	.	-	-	-
C[C@@H]1CN([C@@H](C)CO)S(=O)(=O)c2ccc(C3=CCCCC3)cc2O[C@@H]1CN(C)Cc1cccnc1	-	-	-	-
